An excerpt weighted towards active compounds, which were near 4.1% of everything screened.
697 NFkB inh = lowers PMA/ionomycin-induced NF-kB signal in 697 B cells | inhibition, % at 4 µM | 697 B-cell NF-kB luciferase reporter, 16 h | AID 435022 | hit rate 0.33% among 330,000; in the data active means inhibition above about 35%
aSyn 5UTR inh = 5' untranslated region of α-synuclein, MLPCN primary screen; alpha-synuclein 5'UTR reporter, inhibitor activity; inhibition, % (tested at 7.5 µM); hit rate 0.82% among 300,000; AID 1813; in the data active means inhibition above about 60%;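 further: H4 neuroglioblastoma cells stably carrying SNCA 5'UTR luciferase fusion; 0% = DMSO wells and 100% = positive control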
KLF5 inh = kruppel-like factor 5 inhibition; DLD-1 KLF5 promoter-luciferase reporter, luminescence; inhibition, % at 5 µM; hit rate 0.23% among 290,000;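 active means inhibition above a per-plate limit of that plate's mean compound inhibition plus 3 SD, cut at about 60% in these data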;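 further: 0% = DMSO wells and 100% = LY294002 at 200 µM; higher means less KLF5 promoter-driven luciferase light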
Gli-Sufu antag = Gli-Sufu pathway antagonism; Sufu-KO-LIGHT fibroblasts, Gli luciferase reporter luminescence; inhibition, % at 5 µM; hit rate 0.74% among 340,000; AID 588413;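 active means inhibition above about 55%, limit read from the data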;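 further: 0% = DMSO-treated cells and 100% = wells with medium but no cells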
Jurkat NFkB inh = inhibitors of the PMA/ionomycin-induced NF-kB reporter in Jurkat cells; PMA/ionomycin-induced NF-kB luciferase reporter, luminescence; inhibition, % at 4 µM; hit rate 0.53% among 330,000; AID 435003; in the data active means inhibition above about 50%
Mdm2-MdmX inh = inhibitors of human Mdm2/MdmX interaction; SaOS-2 split-luciferase Mdm2/MdmX complementation, luminescence; inhibition, % at 8 µM; hit rate 3% among 330,000; AID 485346; O15151+Q00987;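 active means inhibition of at least 50% at 8 µM in the primary screen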
Target sequence (O15151 whole entry, looked up): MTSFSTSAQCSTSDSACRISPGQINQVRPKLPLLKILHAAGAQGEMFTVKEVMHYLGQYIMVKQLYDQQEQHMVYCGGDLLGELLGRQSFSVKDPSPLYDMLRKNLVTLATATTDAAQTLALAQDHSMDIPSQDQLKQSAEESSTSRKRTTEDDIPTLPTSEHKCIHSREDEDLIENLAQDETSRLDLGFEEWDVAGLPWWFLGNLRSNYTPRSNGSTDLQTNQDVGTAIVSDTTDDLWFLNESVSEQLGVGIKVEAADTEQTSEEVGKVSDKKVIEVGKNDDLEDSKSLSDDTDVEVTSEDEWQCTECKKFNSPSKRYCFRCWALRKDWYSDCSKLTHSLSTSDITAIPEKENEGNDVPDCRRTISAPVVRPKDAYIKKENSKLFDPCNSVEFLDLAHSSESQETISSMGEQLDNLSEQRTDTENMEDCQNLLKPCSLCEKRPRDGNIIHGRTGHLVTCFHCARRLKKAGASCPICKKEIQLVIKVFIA
Target sequence (Q00987 whole entry, looked up): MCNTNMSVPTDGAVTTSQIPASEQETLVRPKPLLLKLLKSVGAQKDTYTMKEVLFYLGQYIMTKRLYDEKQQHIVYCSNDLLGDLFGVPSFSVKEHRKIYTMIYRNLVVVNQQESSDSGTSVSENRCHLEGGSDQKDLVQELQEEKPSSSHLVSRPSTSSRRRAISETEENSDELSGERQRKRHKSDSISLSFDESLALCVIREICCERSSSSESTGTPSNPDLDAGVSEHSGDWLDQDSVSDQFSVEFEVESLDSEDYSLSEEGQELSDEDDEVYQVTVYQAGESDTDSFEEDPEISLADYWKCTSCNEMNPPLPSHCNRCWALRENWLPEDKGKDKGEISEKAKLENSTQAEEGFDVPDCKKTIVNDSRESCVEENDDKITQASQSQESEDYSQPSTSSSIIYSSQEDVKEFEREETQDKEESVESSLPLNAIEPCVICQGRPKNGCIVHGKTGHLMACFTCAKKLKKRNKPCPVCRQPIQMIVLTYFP
Mdm2 MdmX conf = human Mdm2/MdmX binding inhibition, confirmed; hit rate 55% among 10,000; luminescent assay; inhibition, % at 8 µM; shares compounds with Mdm2-MdmX inh; AID 489028; in the data active means inhibition above about 40%
Full FLuc ctr = full-length luciferase inhibition in Mdm2/MdmX counter-screen; shares compounds with Mdm2-MdmX inh; SaOS-2 full-length luciferase counterscreen, luminescence; inhibition, % at 8 µM; hit rate 77% among 6,200; AID 504607;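 active means mean inhibition at 8 µM reaching about 37%, which flags the compound as non-specific, limit read from the data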;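 further: p53-null SaOS-2 cells with luciferase driven by a doxycycline-inducible promoter; compound on cells about two nights before reading with doxycycline added after day one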
* = called active by the depositor; nt = not tested or not shown.

SMILES	697 NFkB inh	aSyn 5UTR inh	KLF5 inh	Gli-Sufu antag	Jurkat NFkB inh	Mdm2-MdmX inh	Mdm2 MdmX conf	others
C#CCSc1n[nH]c(=O)n1-c1cccc(C(F)(F)F)c1	-3	24	-7	-8	7	15	nt
CCn1c(=O)c(C(=O)NNC(=O)c2ccccc2)c(O)c2ccccc21	3	-17	1	3	3	50	43*	Full FLuc ctr=54*
CCCCOc1ccc2ccccc2c1C=O	-60	-53	-2	-31	-31	-9	nt
CCCCCC(C)NC(=O)c1cc(S(=O)(=O)N2CCCCC2)ccc1N1CCOCC1 (stereo not given)	11	nt	nt	4	0	-16	nt
COc1ccc(Nc2nc(-c3ccccc3F)nc3ccccc23)cc1OC	12	28	-39	38	-21	55*	33
CCOc1ccccc1CNc1ncnc2ccc(-c3c(C)noc3C)cc12	12	nt	nt	39	8	79*	54*	Full FLuc ctr=43*
COc1ccc(NC(=O)CN(C)C(=O)c2cc(-c3ccc(Cl)cc3)nc3ccccc23)cc1	27	-4	nt	6	8	30	nt
O=C(COC(=O)C12CC3CC(CC(C3)C1)C2)Nc1nc2c(F)c(F)c(F)cc2s1	-4	-10	4	0	-9	58*	14
COc1cc(NC(=O)Cn2cnc(S(=O)(=O)N3CCc4ccccc43)c2)cc(OC)c1OC	20	7	8	-4	11	16	nt
O=C(Oc1ccc([N+](=O)[O-])cc1)c1cncc(Br)c1	-18	-42	-16	-5	-2	-4	nt
CCCSc1nsc(NC(=O)C(c2ccccc2)c2ccccc2)n1	8	25	-11	-22	-10	40	nt
COc1ccc([N+](=O)[O-])cc1NCc1ccccc1	-47	42	1	-19	-24	70*	39	Full FLuc ctr=98*
Cc1ccc(-c2nc(NC(=O)c3nn(C)cc3[N+](=O)[O-])sc2C)cc1	5	99*	20	11	21	79*	100*	Full FLuc ctr=53*
COc1ccc(NS(=O)(=O)c2cc(NC(=O)c3cncc(Br)c3)ccc2OC)cc1	3	nt	nt	15	-5	46	nt
O=c1cc(-c2ccccc2)[nH]n1-c1ccc([N+](=O)[O-])cc1	-18	-59	-34	-19	-2	55*	6
O=C1/C(=C/c2cccc(Cl)c2)SC(=S)N1CCC(=O)N1CCCCC1CCO (stereo not given)	-8	-18	-8	-4	15	63*	41*	Full FLuc ctr=39*
Oc1ccc2ccccc2c1N=Nc1ccc(F)cc1	-15	-19	0	3	-9	-1	nt
Cc1ccc2[nH]c3c(N4CCCCCC4)ncnc3c2c1	nt	-127	-41	nt	nt	nt	nt
Cc1ccc(N2CCN(C(=O)C3CCCN(c4ncnc5c4nc4n5CCCCC4)C3)CC2)c(C)c1 (stereo not given)	-55	10	-38	43	5	72*	39	Full FLuc ctr=56*
COc1ccccc1NS(=O)(=O)c1cc(NC(=O)c2[nH]c(C)c(C(C)=O)c2C)ccc1N1CCOCC1	-4	48	-10	7	29	61*	30
O=C(CN1C(=O)COc2ccccc2C1=O)c1ccc2c(c1)OCCO2	4	4	1	13	11	30	nt
CCc1ccc(S(=O)(=O)NC(=S)NC2CCCCC2)cc1	5	-3	2	1	5	-21	nt
Cc1cccc2sc(N(CCCN(C)C)C(=O)c3ccc(S(=O)(=O)N4CCc5ccccc5C4)cc3)nc12	-36	37	-21	27	33	64*	24
Cc1ccc(/C=C2/Sc3ccc(C(=O)NCCN4CCOCC4)cc3NC2=O)cc1	-2	-13	-19	-1	5	28	nt
Cn1c(SCC(=O)NC2CCCc3ccccc32)nnc1C1CC1 (stereo not given)	14	nt	nt	1	15	23	nt
SMILES	697 NFkB inh	aSyn 5UTR inh	KLF5 inh	Gli-Sufu antag	Jurkat NFkB inh	Mdm2-MdmX inh	Mdm2 MdmX conf	others
COc1cccc(C(=O)/C=C/c2ccc(OCC#N)c(OC)c2)c1	-13	-121	1	6	9	96*	43*	Full FLuc ctr=42*
O=C1NCCc2c1[nH]c1c(Cl)ccc(Cl)c21	-24	39	-8	-3	-5	77*	63*	Full FLuc ctr=48*
O=C(Nc1cccnc1)Nc1cc(Cl)cc(Cl)c1	19	-13	-36	-5	4	50*	6
Cc1cccc(N2CCN(C(=O)c3cn(C)c(=O)c4c3c3ccccc3n4C)CC2)c1C	3	-7	-22	8	10	59*	45*	Full FLuc ctr=64*
Cc1c(C(=O)N2CCN(Cc3ccc4c(c3)OCO4)CC2)sc2ncnc(N3CCN(c4ccccc4)CC3)c12	-13	31	-23	48	25	73*	34
CCn1c(=O)c2cc(C(=O)NCCC(C)C)sc2c2ccccc21	15	-19	-38	nt	-11	47	nt
Cn1nc2c3cc(F)ccc3n(Cc3ccc(F)cc3)cc-2c1=O	3	1	-10	-14	-10	10	nt
CC(=O)c1c(C)[nH]c(C(=O)OCC(=O)Nc2cc(S(=O)(=O)N3CCCC3)ccc2Cl)c1C	-22	-56	-41	24	17	54*	35
CN(C)c1nc2c(N)ncnc2n1C1OC(CO)C(O)C1O (stereo not given)	nt	nt	nt	-6	nt	nt	nt
Cc1cccc(OCc2nnc(SCC(=O)NC3CCCCC3)n2C)c1	-10	1	4	14	-15	3	nt
COc1cccc(NC(=O)C(=O)NCCCn2ccnc2)c1	20	-23	5	-9	-13	-2	nt
COc1cc(OC)c(C#N)c(S(=O)(=O)Cc2ccccc2)c1	3	-3	-6	3	-3	1	nt
COc1ccc(C(=O)On2c(-c3ccc(Br)cc3)nc3ccccc3c2=O)cc1	18	-24	-9	2	2	54*	31
CCC(Sc1nc2cc3c(cc2c(=O)n1Cc1ccco1)OCO3)C(=O)Nc1ccccc1OC (stereo not given)	-13	46	-31	5	-7	61*	44*	Full FLuc ctr=80*

Screening results deposited in PubChem BioAssay by several laboratories.
